Measured values reported in PubChem BioAssay (NCI).
This is part of a sample that, as a whole, favours compounds with a hit. Of some 83,000 tested, about 20% had one in any assay.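 Percent growth is the endpoint: 0 to 100 indicates growth inhibition (40 means 60% inhibition), 0 means no net growth, and negative values indicate cell death.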 Values without a mark were called inactive. Active and inactive are the calls of the source. How the source made its calls: active means growth percent below 10; inactive means the rest.

Assays:
Assay in all cases: NCI-60 one-dose screen, 48 h (100 = growth as untreated, 0 = no growth, -100 = all killed)
Settings in all cases: 10 µM unless noted
DU-145 prostate = tested on: DU-145 prostate
K-562 leukemia = tested on: K-562 leukemia
MALME-3M melanoma = tested on: MALME-3M melanoma
MDA-MB-231 breast = tested on: MDA-MB-231 breast
RXF 393 renal = tested on: RXF 393 renal
SF-268 CNS = tested on: SF-268 CNS
SF-295 CNS = tested on: SF-295 CNS
SF-539 CNS = tested on: SF-539 CNS
UACC-257 melanoma = tested on: UACC-257 melanoma
M14 melanoma = tested on: M14 melanoma

Row | SMILES | growth (DU-145 prostate) | growth (K-562 leukemia) | growth (MALME-3M melanoma) | growth (MDA-MB-231 breast) | growth (RXF 393 renal) | growth (SF-268 CNS) | growth (SF-295 CNS) | growth (SF-539 CNS) | growth (UACC-257 melanoma) | growth (M14 melanoma)
1 | COc1cc(/C=C2\C(=O)N(c3c(Cl)cccc3Cl)c3ccccc32)cc(OC)c1OCCCCCCn1c2ccccc2c(=O)c2ccccc21 | 104% | 98.8% | 106% | 100% | 106% | 87.6% | 99% | 93.8% | 111% | 93.8%
2 | C[N+](C)(C/C=C/c1ccccc1)Cc1ccccc1 | 102% | 110% | 86.8% | 102% | 99.2% | 90.3% | 93.5% | 93.9% | 97.7% | 85.6%
3 | C#CC#CC#CC#CC#CC#CC#CC#CCC1OCC(COC(=O)O[C@@H](C(=O)O[C@H]2C[C@@]3(O)[C@@H](OC(=O)c4ccccc4)[C@@H]4[C@]5(OC(C)=O)CO[C@@H]5C[C@H](O)[C@@]4(C)C(=O)[C@H](OC(C)=O)C(=C2C)C3(C)C)[C@@H](NC(=O)c2ccccc2)c2ccccc2)O1 (stereo not given in full) | 6.68% (active) | 12.6% | 41.9% | 20% | -9.54% (active) | 34.4% | 4.59% (active) | -0.927% (active) | 53% | -22% (active)
4 | CN1CCCc2cc(/C=C3/SC(=S)N(CCc4ccc(O)cc4)C3=O)ccc21 | 85.9% | 27.6% | 96.6% | 81.8% | 94.6% | 76.3% | 99.7% | 84.8% | 93.2% | 78.6%
5 | O=C(CBr)CN1C(=O)c2ccccc2C1=O | 104% | 89.7% | 100% | 107% | 120% | 99.1% | 101% | 96.2% | 101% | 104%
6 | CC(C)c1ccc(-n2c(=S)[nH]c3sc4c(c3c2=O)CCC(=O)C4)cc1 | 104% | 56.7% | 88.7% | 68.3% | 48.9% | 28.7% | 21.1% | 23.3% | 75.3% | 60.4%
7 | COc1ccc(-c2cc(-c3cc(OC)c(OC)c(OC)c3)c(C#N)c(=O)n2CCCCCC(=O)NO)cc1 | 92.5% | 83% | 97.8% | 75.9% | 92.9% | 91.6% | 91.2% | 90.4% | 99.6% | 99.5%
8 | COC(=O)/C(CCC=C(C)C)=C1\[C@@H](OC(C)=O)C[C@@]2(C)[C@H]1CC(=O)[C@H]1[C@@]3(C)CCC(N4CCCC4)[C@@H](C)[C@@H]3CC[C@@]12C (stereo not given in full) | 101% | 12.5% | 100% | 130% | 98.3% | 97.6% | 98.3% | 102% | 110% | 93.1%
9 | CCCCn1sc(=O)n(Cc2ccc(CNC(=O)OCc3ccc4c(Cl)cc(Cl)c(O)c4n3)cc2)c1=O | 58.5% | 42.9% | 73% | 84.4% | 74.3% | 67.1% | 34.5% | 78% | 97.6% | 60.7%
10 | O=C(CCCCl)NNc1nccc(Nc2ccc(S(=O)(=O)Nc3ccncc3)cc2)n1 | 103% | 111% | 108% | 116% | 117% | 95.9% | 96.7% | 102% | 96.3% | 97.7%
11 | C/C(C=O)=C\c1ccc2c(c1)OCO2 | 108% | 113% | 127% | 121% | 98.3% | 110% | 104% | 106% | 109% | 121%
12 | COc1cc2ncnc(Nc3ccc(F)c(Cl)c3)c2cc1OCC(=O)N1CCN(c2ccc(F)cc2)CC1 | 60.5% | 83.6% | 92.2% | 79.3% | 103% | 79.5% | 94.1% | 100% | 114% | 81.3%
13 | CC(C)[C@@]12C[C@@H](OC(=O)COC(=O)c3ccccc3)[C@@](C)(O1)[C@@H]1CC[C@@H](C)[C@H]1[C@@H]2OC(=O)/C=C/c1ccccc1 | 101% | 75.4% | 106% | 86.3% | -2.22% (active) | 63.4% | 94.5% | 95.4% | 95.3% | 104%
14 | Nc1ncnc2c1c(-c1ccc(Oc3ccccc3)cc1)nn2CC1SSCC1O (stereo not given) | 49% | 11.2% | -34.8% (active) | 47% | 17.7% | 48.8% | 73% | 41.2% | 46.6% | -73.5% (active)
15 | Cc1ccc(/C=C/C(=O)c2ccc(NC(=O)CSc3nc4c([nH]3)c(=O)n(C)c(=O)n4C)cc2)c(C)c1 | 40.1% | 55.9% | 58.7% | 5.32% (active) | -3.94% (active) | 46.2% | 47.6% | 55.1% | 62% | 56.8%
16 | N=C(N)c1ccc(-c2ccc(-c3ccc(Cl)cc3)o2)o1 | -80.4% (active) | -60% (active) | 90.6% | -60.2% (active) | 40.4% | 17.9% | 27.4% | 74.1% | 53.4% | 19.7%
17 | Cc1ccc(C(=O)c2ccc(CC(=O)N/N=C/c3ccc(O)cc3O)n2C)cc1 | 51.3% | 45% | 48.6% | 51.4% | 49.7% | 37.3% | 47.2% | 44.4% | 68.3% | 28.8%
18 | COc1ncc2cc1NS(=O)(=O)c1cccc(c1)C(=O)NCC1=CC=C(S1)c1ncnc3c1SC2=C3C | 9.14% (active) | 4.66% (active) | -39.2% (active) | 10.9% | -62.8% (active) | 0.0661% (active) | -21.6% (active) | -55.3% (active) | -1.33% (active) | -43.9% (active)
19 | C/C(=C(/c1ccc(Cl)cc1)c1ccc(OCCCN(C)C)cc1)c1ccc(Cl)cc1 | 95.5% | 16.9% | 96.4% | 99.2% | 77.6% | 88.5% | 110% | 99% | 103% | 91.5%
20 | O=c1[nH]cnc2c1C(c1ccc(Br)cc1)c1sc3c(F)cccc3c1O2 (stereo not given) | 100% | 94.6% | 96.1% | 94.5% | 101% | 91.9% | 97.9% | 96.4% | 106% | 101%
21 | COc1ccc2nc3cc(Cl)ccc3c(NCCN)c2c1 | -94.1% (active) | -64.6% (active) | -71% (active) | -71.6% (active) | -85.9% (active) | -53.7% (active) | -92.3% (active) | -72% (active) | 101% | -74.7% (active)
22 | CN1C(=O)N(C)C2C1NC(=S)N2/N=C/C=C/c1ccccc1[N+](=O)[O-] (stereo not given) | 18.7% | 14.7% | 54.4% | 56.1% | 13.1% | 41.3% | 9.8% (active) | 2.83% (active) | 44.1% | 6.06% (active)
23 | CCN1C(=O)N(CC)C2C1NN=c1s/c(=C\c3cc4ccccc4[nH]3)c(=O)n12 (stereo not given) | 16.4% | 9.13% (active) | 33.4% | 14.7% | 47.3% | 25.6% | 18.6% | -21.9% (active) | 45.5% | 19.8%
24 | O[C@@H](c1cc(C(F)(F)F)nc2c(C(F)(F)F)cccc12)[C@H]1CCCCN1 | 65.8% | 15.8% | 99% | 14.5% | 55.2% | 54.7% | 95.7% | 85.6% | 65.5% | 71.6%
25 | COC1=CC(c2ccc[nH]2)=N/C1=C\c1[nH]c(C)c(CC(=O)OCc2ccccc2)c1C | 20.8% | 2.58% (active) | -67.9% (active) | -13.6% (active) | -26.7% (active) | 9.87% (active) | -50.1% (active) | -4.33% (active) | -25% (active) | -55.9% (active)
26 | O=C(CCl)Nc1ccc2c(Nc3cc(O)ccc3Cl)ncnc2c1 | -89.1% (active) | -36% (active) | -86.4% (active) | -84.5% (active) | -88.6% (active) | -56.1% (active) | -77.1% (active) | -94% (active) | -11.5% (active) | -77.1% (active)
